Assay results as given in ChEMBL document CHEMBL1961873, “Compounds: GSK PKIS; Assays: Nanosyn kinase panel” (2012).

How the values were obtained:
[1] = biological target: Glycogen synthase kinase-3 beta (Homo sapiens) (UniProt P49841); details: at 1 µM;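 note: reported values are mean percent inhibition of GSK3B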
[2] = biological target: Homeodomain-interacting protein kinase 1 (Homo sapiens) (UniProt Q86Z02); details: at 0.1 µM
[3] = biological target: Homeodomain-interacting protein kinase 1 (Homo sapiens) (UniProt Q86Z02); details: at 1 µM
[4] = biological target: T1, Homeodomain-interacting protein kinase 4 (Homo sapiens) (UniProt Q8NE63); details: at 0.1 µM
T1 sequence (whole entry): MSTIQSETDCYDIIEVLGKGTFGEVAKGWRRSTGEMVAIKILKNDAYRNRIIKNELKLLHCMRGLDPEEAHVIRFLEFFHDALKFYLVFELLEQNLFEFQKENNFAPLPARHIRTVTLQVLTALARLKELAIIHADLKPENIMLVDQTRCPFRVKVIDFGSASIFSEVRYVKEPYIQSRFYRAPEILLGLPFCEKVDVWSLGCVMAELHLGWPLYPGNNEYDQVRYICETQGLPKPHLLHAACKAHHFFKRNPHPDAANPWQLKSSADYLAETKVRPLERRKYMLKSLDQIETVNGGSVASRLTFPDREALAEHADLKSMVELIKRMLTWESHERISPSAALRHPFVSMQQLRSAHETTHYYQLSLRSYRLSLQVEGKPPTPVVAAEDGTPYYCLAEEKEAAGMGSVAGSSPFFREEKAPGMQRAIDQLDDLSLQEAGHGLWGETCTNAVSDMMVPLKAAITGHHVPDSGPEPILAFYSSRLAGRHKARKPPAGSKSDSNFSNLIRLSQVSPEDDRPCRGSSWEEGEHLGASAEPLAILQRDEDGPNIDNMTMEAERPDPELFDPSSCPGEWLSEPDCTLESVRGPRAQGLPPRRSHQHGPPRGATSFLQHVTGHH

[5] = biological target: T1, Homeodomain-interacting protein kinase 4 (Homo sapiens); details: at 1 µM
[6] = biological target: Mitogen-activated protein kinase 9 (Homo sapiens) (UniProt P45984); details: at 0.1 µM
[7] = biological target: Mitogen-activated protein kinase 9 (Homo sapiens) (UniProt P45984); details: at 1 µM
[8] = biological target: Mitogen-activated protein kinase 1 (Homo sapiens) (UniProt P28482); details: at 0.1 µM
[9] = biological target: Mitogen-activated protein kinase 1 (Homo sapiens) (UniProt P28482); details: at 1 µM
[10] = biological target: Mitogen-activated protein kinase 3 (Homo sapiens) (UniProt P27361); details: at 0.1 µM
[11] = biological target: Mitogen-activated protein kinase 3 (Homo sapiens) (UniProt P27361); details: at 1 µM
[12] = biological target: SRSF protein kinase 3 (Homo sapiens) (UniProt Q9UPE1); details: at 0.1 µM
[13] = biological target: SRSF protein kinase 3 (Homo sapiens) (UniProt Q9UPE1); details: at 1 µM
[14] = biological target: Mitogen-activated protein kinase 14 (Homo sapiens) (UniProt Q16539); details: at 0.1 µM
[15] = biological target: Mitogen-activated protein kinase 14 (Homo sapiens) (UniProt Q16539); details: at 1 µM
[16] = biological target: Mitogen-activated protein kinase 11 (Homo sapiens) (UniProt Q15759); details: at 0.1 µM
[17] = biological target: Mitogen-activated protein kinase 11 (Homo sapiens) (UniProt Q15759); details: at 1 µM
[18] = biological target: T2, Mitogen-activated protein kinase 13 (Homo sapiens) (UniProt O15264); details: at 0.1 µM
T2 sequence (whole entry): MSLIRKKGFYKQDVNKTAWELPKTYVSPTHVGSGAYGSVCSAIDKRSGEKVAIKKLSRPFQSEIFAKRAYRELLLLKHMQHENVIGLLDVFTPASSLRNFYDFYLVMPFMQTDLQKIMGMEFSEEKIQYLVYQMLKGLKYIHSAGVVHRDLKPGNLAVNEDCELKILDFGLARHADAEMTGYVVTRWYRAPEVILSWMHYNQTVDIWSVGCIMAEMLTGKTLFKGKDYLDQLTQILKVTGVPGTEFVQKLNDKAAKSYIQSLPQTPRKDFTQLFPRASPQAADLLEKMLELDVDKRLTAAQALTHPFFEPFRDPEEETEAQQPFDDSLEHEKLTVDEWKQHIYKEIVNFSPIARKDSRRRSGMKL

[19] = biological target: T2, Mitogen-activated protein kinase 13 (Homo sapiens); details: at 1 µM
[20] = biological target: T3, Mitogen-activated protein kinase 12 (Homo sapiens) (UniProt P53778); details: at 0.1 µM
T3 sequence (whole entry): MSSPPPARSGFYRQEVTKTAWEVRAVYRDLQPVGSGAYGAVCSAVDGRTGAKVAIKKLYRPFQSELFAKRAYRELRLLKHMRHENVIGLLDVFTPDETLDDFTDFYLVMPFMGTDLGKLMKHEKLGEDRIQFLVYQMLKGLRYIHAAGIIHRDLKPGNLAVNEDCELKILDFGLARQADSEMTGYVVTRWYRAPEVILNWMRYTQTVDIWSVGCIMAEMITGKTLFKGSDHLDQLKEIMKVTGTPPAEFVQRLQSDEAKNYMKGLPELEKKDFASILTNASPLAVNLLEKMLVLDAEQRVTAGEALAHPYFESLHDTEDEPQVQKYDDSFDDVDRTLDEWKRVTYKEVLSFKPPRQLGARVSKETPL

Sequence of Glycogen synthase kinase-3 beta (Homo sapiens) (P49841 whole entry, looked up): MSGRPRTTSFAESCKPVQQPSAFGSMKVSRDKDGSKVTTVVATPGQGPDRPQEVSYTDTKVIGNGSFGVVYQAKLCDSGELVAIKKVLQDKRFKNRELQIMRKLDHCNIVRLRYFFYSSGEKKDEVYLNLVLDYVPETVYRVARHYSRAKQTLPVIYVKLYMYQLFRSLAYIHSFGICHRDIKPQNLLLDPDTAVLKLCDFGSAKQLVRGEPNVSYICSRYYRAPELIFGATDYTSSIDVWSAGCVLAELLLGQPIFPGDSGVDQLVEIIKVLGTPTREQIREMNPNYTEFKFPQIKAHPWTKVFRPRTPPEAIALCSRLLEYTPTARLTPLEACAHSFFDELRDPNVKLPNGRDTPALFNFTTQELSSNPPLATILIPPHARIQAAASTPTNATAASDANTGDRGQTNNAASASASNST
Sequence of Mitogen-activated protein kinase 14 (Homo sapiens) (Q16539 whole entry): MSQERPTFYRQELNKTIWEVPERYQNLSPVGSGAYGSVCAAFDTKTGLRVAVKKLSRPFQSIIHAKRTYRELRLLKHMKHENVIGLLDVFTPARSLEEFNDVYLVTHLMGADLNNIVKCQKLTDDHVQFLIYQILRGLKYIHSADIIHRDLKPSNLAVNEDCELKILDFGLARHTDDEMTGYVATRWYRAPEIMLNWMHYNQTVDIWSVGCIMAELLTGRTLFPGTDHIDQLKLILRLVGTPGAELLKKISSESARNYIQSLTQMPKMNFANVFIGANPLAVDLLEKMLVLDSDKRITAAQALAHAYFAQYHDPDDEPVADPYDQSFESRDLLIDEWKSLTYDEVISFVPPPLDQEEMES
Sequence of Mitogen-activated protein kinase 9 (Homo sapiens) (P45984 whole entry, looked up): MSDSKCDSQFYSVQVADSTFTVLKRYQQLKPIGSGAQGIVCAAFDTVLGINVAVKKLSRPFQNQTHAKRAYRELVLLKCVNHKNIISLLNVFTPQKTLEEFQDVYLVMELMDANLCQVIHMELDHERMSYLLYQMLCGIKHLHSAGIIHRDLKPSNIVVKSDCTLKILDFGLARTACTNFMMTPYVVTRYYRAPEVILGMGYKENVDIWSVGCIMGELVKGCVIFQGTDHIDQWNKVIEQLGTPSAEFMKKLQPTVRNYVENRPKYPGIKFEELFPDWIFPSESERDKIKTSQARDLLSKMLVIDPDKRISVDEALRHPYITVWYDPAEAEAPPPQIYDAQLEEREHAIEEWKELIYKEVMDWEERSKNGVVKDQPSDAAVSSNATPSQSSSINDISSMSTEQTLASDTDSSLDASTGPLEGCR
Sequence of SRSF protein kinase 3 (Homo sapiens) (Q9UPE1 whole entry): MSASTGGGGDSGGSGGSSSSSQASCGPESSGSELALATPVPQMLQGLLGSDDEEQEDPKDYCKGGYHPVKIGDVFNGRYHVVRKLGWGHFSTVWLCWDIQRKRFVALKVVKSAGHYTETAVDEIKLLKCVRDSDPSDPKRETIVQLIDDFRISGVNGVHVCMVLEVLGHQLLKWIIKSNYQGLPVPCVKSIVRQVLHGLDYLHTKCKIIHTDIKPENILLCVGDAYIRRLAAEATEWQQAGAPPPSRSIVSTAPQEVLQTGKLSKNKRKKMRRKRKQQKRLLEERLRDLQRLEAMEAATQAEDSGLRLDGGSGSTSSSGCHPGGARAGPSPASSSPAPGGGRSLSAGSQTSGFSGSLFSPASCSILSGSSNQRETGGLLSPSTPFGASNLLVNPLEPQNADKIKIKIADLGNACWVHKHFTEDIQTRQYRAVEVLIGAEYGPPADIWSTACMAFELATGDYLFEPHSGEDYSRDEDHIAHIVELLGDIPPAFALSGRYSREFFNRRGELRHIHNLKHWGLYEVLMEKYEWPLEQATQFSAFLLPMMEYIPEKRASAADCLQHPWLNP
Sequence of Mitogen-activated protein kinase 3 (Homo sapiens) (P27361 whole entry): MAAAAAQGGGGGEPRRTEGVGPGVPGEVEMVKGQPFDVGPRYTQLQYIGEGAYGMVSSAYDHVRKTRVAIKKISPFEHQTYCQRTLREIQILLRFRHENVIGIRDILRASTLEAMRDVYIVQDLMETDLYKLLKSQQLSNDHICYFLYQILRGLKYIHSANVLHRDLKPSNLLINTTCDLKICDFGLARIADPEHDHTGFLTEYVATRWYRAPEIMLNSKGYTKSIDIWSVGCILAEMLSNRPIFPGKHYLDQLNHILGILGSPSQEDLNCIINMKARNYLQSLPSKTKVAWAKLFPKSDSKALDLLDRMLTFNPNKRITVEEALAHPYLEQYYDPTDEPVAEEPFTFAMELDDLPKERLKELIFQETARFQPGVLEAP
Sequence of Homeodomain-interacting protein kinase 1 (Homo sapiens) (Q86Z02 whole entry, looked up): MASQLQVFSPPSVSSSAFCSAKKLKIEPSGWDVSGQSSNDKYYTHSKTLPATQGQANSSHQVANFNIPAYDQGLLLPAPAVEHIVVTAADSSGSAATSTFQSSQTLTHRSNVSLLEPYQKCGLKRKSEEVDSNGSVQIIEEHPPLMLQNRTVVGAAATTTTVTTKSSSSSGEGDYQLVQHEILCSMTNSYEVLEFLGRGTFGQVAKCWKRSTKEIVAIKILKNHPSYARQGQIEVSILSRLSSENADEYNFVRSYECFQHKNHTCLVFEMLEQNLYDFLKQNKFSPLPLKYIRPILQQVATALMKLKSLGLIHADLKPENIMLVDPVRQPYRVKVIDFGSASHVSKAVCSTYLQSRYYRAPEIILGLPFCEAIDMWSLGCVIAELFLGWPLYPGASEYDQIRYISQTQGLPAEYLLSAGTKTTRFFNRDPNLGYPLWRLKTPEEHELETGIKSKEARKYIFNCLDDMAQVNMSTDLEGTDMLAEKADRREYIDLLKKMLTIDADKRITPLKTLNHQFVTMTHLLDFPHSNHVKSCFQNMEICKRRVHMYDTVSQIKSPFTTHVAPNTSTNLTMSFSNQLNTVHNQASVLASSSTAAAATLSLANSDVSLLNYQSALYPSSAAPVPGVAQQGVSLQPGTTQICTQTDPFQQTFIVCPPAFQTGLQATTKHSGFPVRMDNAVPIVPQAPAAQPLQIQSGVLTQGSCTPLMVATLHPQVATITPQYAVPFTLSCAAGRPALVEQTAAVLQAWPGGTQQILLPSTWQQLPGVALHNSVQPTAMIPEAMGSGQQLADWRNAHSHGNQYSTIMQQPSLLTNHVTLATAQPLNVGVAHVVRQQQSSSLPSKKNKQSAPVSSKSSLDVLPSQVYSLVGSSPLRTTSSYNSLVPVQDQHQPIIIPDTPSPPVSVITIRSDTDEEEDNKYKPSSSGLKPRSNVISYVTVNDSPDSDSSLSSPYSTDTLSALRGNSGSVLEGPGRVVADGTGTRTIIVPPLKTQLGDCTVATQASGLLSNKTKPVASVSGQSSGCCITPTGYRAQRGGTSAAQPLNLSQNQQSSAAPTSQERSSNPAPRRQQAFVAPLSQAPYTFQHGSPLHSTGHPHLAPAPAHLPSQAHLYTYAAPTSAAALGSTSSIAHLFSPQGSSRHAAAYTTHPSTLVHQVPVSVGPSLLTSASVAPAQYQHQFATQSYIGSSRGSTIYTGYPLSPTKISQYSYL
Sequence of Mitogen-activated protein kinase 1 (Homo sapiens) (P28482 whole entry): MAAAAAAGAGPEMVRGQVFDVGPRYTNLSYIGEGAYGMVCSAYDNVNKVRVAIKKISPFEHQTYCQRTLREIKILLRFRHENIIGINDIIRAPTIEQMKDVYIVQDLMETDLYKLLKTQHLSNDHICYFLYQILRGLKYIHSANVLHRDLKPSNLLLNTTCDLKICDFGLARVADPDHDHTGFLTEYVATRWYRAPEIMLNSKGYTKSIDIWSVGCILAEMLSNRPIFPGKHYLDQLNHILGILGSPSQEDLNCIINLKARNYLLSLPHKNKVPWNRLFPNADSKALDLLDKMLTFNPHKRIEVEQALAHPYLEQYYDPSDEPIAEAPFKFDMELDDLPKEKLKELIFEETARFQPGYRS
Sequence of Mitogen-activated protein kinase 11 (Homo sapiens) (Q15759 whole entry): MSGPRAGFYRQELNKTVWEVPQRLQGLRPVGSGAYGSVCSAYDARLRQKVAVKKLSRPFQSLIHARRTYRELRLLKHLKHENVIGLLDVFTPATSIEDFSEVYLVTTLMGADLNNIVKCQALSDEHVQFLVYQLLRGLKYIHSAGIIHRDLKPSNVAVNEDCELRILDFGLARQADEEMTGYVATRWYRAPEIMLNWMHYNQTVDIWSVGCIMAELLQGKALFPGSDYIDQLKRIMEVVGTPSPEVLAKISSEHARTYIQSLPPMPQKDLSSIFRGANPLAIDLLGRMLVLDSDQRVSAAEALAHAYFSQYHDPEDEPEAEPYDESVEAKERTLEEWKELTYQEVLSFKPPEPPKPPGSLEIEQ

Compound	inhibition [1] [%]	inhibition [2] [%]	inhibition [3] [%]	inhibition [4] [%]	inhibition [5] [%]	inhibition [6] [%]	inhibition [7] [%]	inhibition [8] [%]	inhibition [9] [%]	inhibition [10] [%]	inhibition [11] [%]	inhibition [12] [%]	inhibition [13] [%]	inhibition [14] [%]	inhibition [15] [%]	inhibition [16] [%]	inhibition [17] [%]	inhibition [18] [%]	inhibition [19] [%]	inhibition [20] [%]
NC(=O)c1cccc(Nc2nccc(Nc3cccc(F)c3)n2)c1	15.8	-3.17	5.3	0.35	8.46	0.09	8.39	0.99	2.19	-0.06	1.21	-1.02	-0.91	2.29	2.5	0.85	1.67	-0.02	0.02	1.16
Cc1nc(-c2ccccc2)n2nc(NCCCN3CCOCC3)ncc12	18.5	0.72	13.3	1.88	14.4	1.8	5.36	3.31	6.13	4.27	1.02	-0.13	-0.34	3.9	3.71	1.59	2.11	1.83	1.77	1.57
Cc1cc(-c2ccccn2)cc(C)c1/C=C/c1cncc(-c2nn[nH]n2)c1	13.7	1.03	5.14	1.94	7.19	5.13	9.24	4.92	7.24	5.71	3.69	-0.25	-1.02	7.59	12.9	3.45	1.89	4.85	4.9	3.27
CN(C)c1cc2c(Nc3ccc4c(cnn4Cc4ccccc4)c3)ncnc2cn1	4.25	-0.5	2.06	0.72	0.89	2.84	2.39	1.31	3.41	0.27	-0.93	-1.42	-0.9	5.84	8.31	2.35	4.06	0.05	2.47	1.3
O=C1Nc2ccc(-c3cccnc3)cc2C1=Cc1cc(Br)c(O)c(Br)c1	21.4	2.42	22.4	2.35	13.8	1.52	3.04	6.12	3.37	4.06	1.77	1.44	1.95	5.87	7.67	1.48	1.36	1.39	3.3	2.25
CCn1c(-c2nonc2N)nc2c(C#CC(C)(C)O)nc(OCCNC)cc21	46.8	-1.59	7.86	0.33	1.92	3.85	2.84	5.46	5.18	3.73	4.08	0.05	-0.46	6.16	7.38	2.05	2.15	4.59	5.13	3.83
O=S(=O)(CCOCc1ccc(-c2ccc3ncnc(Nc4ccc(OCc5cccc(F)c5)c(Cl)c4)c3c2)o1)c1ccccc1	5.91	-2.8	2.64	2.22	5.69	0.13	0.74	2.68	3.54	3.68	1.69	-0.89	1.24	0.07	0.7	-0.78	-0.75	1.66	1.53	1.14
c1ccc(Nc2ncc(-c3ccccc3)o2)cc1	13.3	-2.56	3.15	1.19	6.31	6.78	12.9	6.94	7.41	6.5	4.13	-1.27	-0.17	9.09	11.8	5.86	5.93	4.95	4.65	2.89
O=C1Nc2ccccc2/C1=C/Nc1ccc2[nH]c(=O)[nH]c2c1	12	1.38	6.25	2.76	5.62	4.66	12.5	5.93	5.63	5.69	3.88	-2.26	-0.78	11.6	11.5	5.12	9.63	3.8	4.97	0.57
[O-][S+]1CCN(Cc2ccc(-c3ccc4ncnc(Nc5ccc(OCc6ccccc6)c(Cl)c5)c4c3)o2)CC1	1.33	-1.84	0.05	0.81	2.27	-0.11	2.26	3.15	4.09	1.32	2.24	-1.59	0.03	16.9	20.8	1.98	5.76	1.28	0.19	0.47
Cc1ccc2c(-c3ccnc(Nc4cccc(C(F)(F)F)c4)n3)c(-c3ccccc3)nn2n1	76	0.33	3.87	1.36	13.5	30.1	82.2	6.13	9.3	5.72	8.27	0.34	-0.19	37.5	73.5	6.89	45.1	4.66	6.13	3.8
Cc1ccc(NC(=O)CC2CC2)cc1-c1ccc(C(=O)NCC2CC2)cc1	3.08	-0.11	1.56	2.64	4.19	3.4	3.8	2.01	3.96	5.26	3.92	-0.32	3.16	29.7	74.3	17.2	60.8	3.22	4.09	0.38
CN(C)C(=O)O[C@@H]1CN[C@@H](C#Cc2cc3ncnc(Nc4ccc(OCc5cccc(F)c5)c(Cl)c4)c3s2)C1	7.41	-3.67	-3.81	-1.55	0.99	3.81	4.77	-1.16	1.96	3.17	1.36	-1.41	-1.97	5.64	2.87	3.3	6.17	1.12	1.11	0.57
